Screening results: PubChem BioAssay, National Center for Advancing Translational Sciences (NCATS)
Shown are actives, neighbours in structure and some others; about 3.1% of the full set was active somewhere.
rTrxR1 inhibitor = qHTS Assay for Inhibitors of Mammalian Selenoprotein Thioredoxin Reductase 1 (TrxR1): qHTS; recombinant rTrxR1, NADPH fluorescence consumption, selenite substrate; actives 1% (n = 390,000); Potency, µM (doses to about 114 µM), for the others: top-dose activity change, negative = inhibition, actives largely listed as inhibitors; Thioredoxin reductase 1, cytoplasmic (Rattus norvegicus), O89049; further: on the % scale 0 is the no-effect control and ±100 the full control effect; nearly all actives have a fitted effect of over 65% in size
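Rat TrxR1 (90 nM in the dispensed reagent) was pre-reduced with 400 uM NADPH for 5 min at room temperature, then incubated with compound for 15 min. After 400 uM selenite was added, NADPH fluorescence (Ex 340/Em 450 nm) was followed for 8 min.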
Mito fusion act = qHTS Assay for Small Molecule Inhibitors of Mitochondrial Division or Activators of Mitochondrial Fusion | Potency, µM (doses to about 46.1 µM), for the others: at the highest dose growth rescue (activation), actives largely listed as activators | AID 485298, 2010 | S. cerevisiae fusion-defective mutant growth rescue, CellTiterGlo 48 h | actives 0.23% (n = 320,000); further: % of control where 0% means no effect; nearly all actives have a fitted effect of over 45% in size
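Growth-rescue viability read-out: after 48 h at the non-permissive 37C in glycerol/ethanol YPEG, yeast mitochondrial fusion mutants are measured by CellTiterGlo luminescence; compounds (23 nl pinned per well) restoring growth score as division inhibitors or fusion activators.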
A549 viability = Nrf2 qHTS screen for inhibitors: counterscreen for cytotoxicity; AID 504648, 2011; Potency, µM (doses to about 46 µM), inactives show at the top dose activity change, negative = cytotoxicity, actives largely listed as inhibitors; actives 0.16% (n = 390,000); A549 ARE-Fluc cells, CellTiter-Fluor viability, 18-24 h; further: on the % scale 0 is the no-effect control and ±100 the full control effect
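A549 ARE_Fluc cells in 5% FBS OPTI-MEM were exposed to compounds in concentration-response for 18-24 h at 37 deg C. Viability was read by CellTiter-Fluor fluorescence (Ex 405/Em 525) after 30 min, before the luciferase read.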
TrxR1 substrate = qHTS Assay for Substrates of Mammalian Selenoprotein Thioredoxin Reductase 1 (TrxR1): qHTS; AID 588456, 2011; purified TrxR1 substrate turnover, NADPH consumption readout; actives 0.01% (n = 390,000); Thioredoxin reductase 1, cytoplasmic (Rattus norvegicus), O89049; Potency, µM (top dose mostly 114 µM), inactives show at the top dose activity change, negative = substrate turnover; further: on the % scale 0 is the no-effect control and ±100 the full control effect; nearly all actives have a fitted effect of over 50% in size
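Rat TrxR1, dispensed at 90 nM, was prereduced with 400 uM NADPH (final) for 5 min at ~22 deg C, then incubated with compound 15 min before 400 uM selenite. A first-read NADPH fluorescence drop versus no-compound background flagged substrates.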
Nrf2 inh = Nrf2 qHTS screen for inhibitors; A549 ARE-Fluc reporter, luciferase luminescence, 18-24 h; Potency, µM (top dose mostly 46 µM), inactives show top-dose activity change, negative = inhibition, actives largely listed as inhibitors; actives 2.1% (n = 360,000); AID 504444, 2011; further: on the % scale 0 is the no-effect control and ±100 the full control effect; nearly all actives have a fitted effect of over 60% in size
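Quantitative HTS in A549 cells stably bearing an antioxidant response element-firefly luciferase construct. Inhibition of Nrf2-driven transcription was scored by luminescence after 18-24 h of compound exposure at 37 °C.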
IDH1 R132H inh = qHTS for Inhibitors of mutant isocitrate dehydrogenase 1 (IDH1): qHTS; AID 602179, 2012; IDH1-R132H enzyme, NADPH consumption, diaphorase/resazurin fluorescence; Isocitrate dehydrogenase [NADP] cytoplasmic (Homo sapiens), O75874; Potency, µM (doses to about 76.6 µM), inactives show at the highest dose activity change, negative = inhibition, actives largely listed as inhibitors; actives 0.093% (n = 390,000); further: on the % scale 0 is the no-effect control and ±100 the full control effect; nearly all actives have a fitted effect of over 65% in size
Target sequence (O75874 whole entry R132H, stated change not applied): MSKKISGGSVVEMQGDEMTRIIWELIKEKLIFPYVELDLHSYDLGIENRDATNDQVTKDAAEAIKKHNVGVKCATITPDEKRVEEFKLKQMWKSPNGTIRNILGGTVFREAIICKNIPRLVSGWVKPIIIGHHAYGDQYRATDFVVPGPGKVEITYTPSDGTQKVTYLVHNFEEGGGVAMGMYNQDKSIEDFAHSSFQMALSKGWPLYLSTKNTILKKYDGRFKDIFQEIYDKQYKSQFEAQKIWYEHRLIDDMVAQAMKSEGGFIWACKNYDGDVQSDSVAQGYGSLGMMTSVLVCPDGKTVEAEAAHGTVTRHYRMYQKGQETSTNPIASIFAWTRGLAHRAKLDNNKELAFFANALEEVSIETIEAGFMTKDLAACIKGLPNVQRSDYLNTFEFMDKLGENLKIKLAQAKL
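IDH1-R132H (0.5 ug/mL) preincubated 30 min with compound, then NADPH (0.016 mM) and alpha-KG (2 mM) added; 80 min at RT, pH 7.5. Remaining NADPH coupled via diaphorase/resazurin to fluorescence (540/590 nm); concentration-response curves normalized to no-enzyme control.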
The depositor's hits bear a star; ! = repeats disagree; [ ] = remark or other dose. The call rests on the fitted dose curve; in most records, active means well fitted curve in the direction sought with a large enough effect; inconclusive means small, poorly fitted or top-dose-only effect, or another doubt; inactive means no such curve, though single readings can be large; an effect the other way counts as inactive or inconclusive. Potency means the concentration at half of the fitted maximal effect.

For COC(=O)c1ccccc1NC(=S)NC(=O)c1ccc(C)cc1 the results were rTrxR1 inhibitor 39.8µM*, Mito fusion act -7.2%, A549 viability 5.7%, TrxR1 substrate -9.3%, Nrf2 inh inconclusive and IDH1 R132H inh 2.6%.
`CCOc1ccc(N2CC(NC(=O)CCc3ccccc3)CC2=O)cc1` (centres undefined) gave rTrxR1 inhibitor 16.4%[57.1 µM], A549 viability 11.5%, TrxR1 substrate 0.2%[57.1 µM] and IDH1 R132H inh -3.5%.
For O=C(COc1ccccc1)N1CCN(c2nnc(-c3ccccc3)c3ccccc23)CC1 the results were rTrxR1 inhibitor 1.6%[57.1 µM], Mito fusion act 3.4%, A549 viability inconclusive, TrxR1 substrate 4.8%[57.1 µM], Nrf2 inh 20.6µM* and IDH1 R132H inh 8.6%.
For CC1CC=CC2C1C(=O)N(Cc1ccccc1)C2c1ccc(F)c(-c2ccc(N(C)C)cc2)c1 (centres undefined) the results were rTrxR1 inhibitor 2.5%, A549 viability 5.7%, TrxR1 substrate 32.1% and Nrf2 inh -14.8%.
For CCn1c(C)nc2cc(C(=O)N/N=C(\C)c3ccc(OC)cc3O)ccc21 the results were rTrxR1 inhibitor 16.4%[57.1 µM], Mito fusion act 2.0%, A549 viability -14.0%, TrxR1 substrate -5.1%, Nrf2 inh 23.1µM* and IDH1 R132H inh 11.5%.
For COc1ccccc1Nc1nn2c(=O)c3ccc(C(=O)NCCc4ccccc4)cc3nc2s1 the results were rTrxR1 inhibitor 32.4%, A549 viability 8.2µM*, TrxR1 substrate 14.6%, Nrf2 inh 18.4µM* and IDH1 R132H inh -2.0%.
Screening Cc1ccc(S(=O)(=O)N/N=C/c2c[nH]c3ccccc23)cc1 returned rTrxR1 inhibitor 19.3%, Mito fusion act -5.0%, A549 viability 0.7%, TrxR1 substrate -1.3%, Nrf2 inh inconclusive and IDH1 R132H inh -4.5%.
For Cn1cc(S(=O)(=O)c2ccc(Cl)cc2)c(=O)c2cc(F)c(N3CCCCCC3)cc21 the results were rTrxR1 inhibitor 15.0%, A549 viability -22.8%, TrxR1 substrate 2.2%, Nrf2 inh 16.4µM* and IDH1 R132H inh -6.1%.
`COc1ccc(/C=C2\SC(=S)N(CCCC(=O)NNC(=O)c3ccccc3O)C2=O)cc1` gave rTrxR1 inhibitor 10.6%[57.1 µM], Mito fusion act -4.9%, A549 viability -8.4%, TrxR1 substrate -3.1%[57.1 µM], Nrf2 inh 13µM* and IDH1 R132H inh 0.0%.
CCN(CC)S(=O)(=O)c1cccc(NC(=O)Nc2cccc(C(F)(F)F)c2)c1 was read as rTrxR1 inhibitor 10.0%, Mito fusion act -3.0%, A549 viability inconclusive, TrxR1 substrate -1.1%, Nrf2 inh 2.59µM* and IDH1 R132H inh 3.4%.
Screening COC(=O)c1c(-c2ccc(Cl)cc2)noc1N1CCN(c2cccc(C(F)(F)F)c2)CC1 returned rTrxR1 inhibitor 22.8%[57.1 µM], A549 viability 11.8%, TrxR1 substrate 0.9%[57.1 µM] and IDH1 R132H inh -1.2%.
For O=[N+]([O-])c1cc(Br)c(Nc2ccccc2)c([N+](=O)[O-])c1 the results were rTrxR1 inhibitor 11.2µM*, Mito fusion act -75.1%, A549 viability -20.8%, TrxR1 substrate -1.1%, Nrf2 inh inconclusive and IDH1 R132H inh 2.7%.
CCOc1cc(/C=N\NC(=O)c2ccc(NC(=O)CC)cc2)ccc1OC(=O)c1ccccc1 was read as rTrxR1 inhibitor -8.6%, Mito fusion act -1.3%, A549 viability -27.4%, TrxR1 substrate -8.3%, Nrf2 inh -19.2% and IDH1 R132H inh 0.0%.
Screening Cc1cc2c(s1)c1cnn(Cc3cc(F)c(F)c(F)c3F)c(=O)c1n2C returned A549 viability 0.1% and Nrf2 inh -11.3%.
Screening Cn1cnc([N+](=O)[O-])c1Sc1nnc(-c2cccnc2)n1C returned rTrxR1 inhibitor 0.631µM*, Mito fusion act -15.2%, A549 viability -12.5%, TrxR1 substrate 6.2%[57.1 µM], Nrf2 inh -14.5% and IDH1 R132H inh 0.1%.
For COC(=O)c1c(N2C(=O)CC(Sc3ccccc3C(=O)O)C2=O)sc(C)c1C (centres undefined) the results were rTrxR1 inhibitor inconclusive, Mito fusion act -14.9%, A549 viability -6.7%, TrxR1 substrate 5.7%[57.1 µM], Nrf2 inh 3.1% and IDH1 R132H inh 0.2%.
For COc1ccc(S(=O)(=O)N2CCCCCC2)cc1NC(=O)Cc1cc(OC)c(OC)c(OC)c1 the results were rTrxR1 inhibitor -0.1%, Mito fusion act -4.9%, A549 viability -3.8%, TrxR1 substrate -6.7%, Nrf2 inh -24.4% and IDH1 R132H inh 1.4%.
CC1CCN(c2ncnc3ccccc23)CC1 was read as rTrxR1 inhibitor 7.8%, Mito fusion act 0.1%, A549 viability -13.6%, TrxR1 substrate -1.5%, Nrf2 inh 14.6µM* and IDH1 R132H inh 5.9%.
Cc1ccnc2c(N)cccc12 was read as rTrxR1 inhibitor 7.2% and TrxR1 substrate 3.0%.
COc1ccc(NC(=O)/C=C/c2cccc(Br)c2)cn1 was read as rTrxR1 inhibitor -4.2%, Mito fusion act 12.9%, A549 viability -17.3%, TrxR1 substrate -7.3%, Nrf2 inh 16.4µM* and IDH1 R132H inh 15.5%.
Screening CC1Cc2ccccc2N1C(=O)c1ccc(N2CCCCC2)c([N+](=O)[O-])c1 (centres undefined) returned rTrxR1 inhibitor -13.3%, Mito fusion act 3.5%, A549 viability -12.5%, TrxR1 substrate -11.8%, Nrf2 inh 23.1µM* and IDH1 R132H inh 4.5%.
Screening Cc1ccc(CNC(=O)Cn2c(=O)n(-c3cccc(Cl)c3)c(=O)c3sc4ccccc4c32)cc1 returned rTrxR1 inhibitor 28.9%, A549 viability 0.3%, TrxR1 substrate 8.9%, Nrf2 inh -14.7% and IDH1 R132H inh -1.3%.
`COC(=O)Cc1c(C)c2cc3c(c(C)c2oc1=O)OCN(CCc1ccccc1F)C3` gave rTrxR1 inhibitor inconclusive, A549 viability inconclusive, TrxR1 substrate 432.6%, Nrf2 inh 22.5% and IDH1 R132H inh 11.6%.
For O=C1/C(=C\c2cccc([N+](=O)[O-])c2O)SC(=S)N1Cc1ccccc1 the results were rTrxR1 inhibitor inconclusive, Mito fusion act -21.3%, A549 viability inconclusive, TrxR1 substrate -3.2%, Nrf2 inh 16.4µM* and IDH1 R132H inh 2.4%.
